Measurements reported in PubChem BioAssay AID651663 (NMMLSC, 2012).
Values without a mark were called inactive.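 The calls were made as follows: active = fitted half-maximal signal drop concentration below 100 µM; inactive = the rest.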

Target: ATP-binding cassette sub-family B member 6 (Homo sapiens) (UniProt Q9NP58)
Assay: ABCB6 transporter inhibitors, porphyrin accumulation, dose response, flow cytometry, K562-ABCB6 cells, powder set 01 (AID 651663)
Conditions: 1 h; series mostly up to 100 µM; response % of control, lower = inhibition: at the top concentration

Sequence of ATP-binding cassette sub-family B member 6 (Homo sapiens) (Q9NP58 whole entry, looked up): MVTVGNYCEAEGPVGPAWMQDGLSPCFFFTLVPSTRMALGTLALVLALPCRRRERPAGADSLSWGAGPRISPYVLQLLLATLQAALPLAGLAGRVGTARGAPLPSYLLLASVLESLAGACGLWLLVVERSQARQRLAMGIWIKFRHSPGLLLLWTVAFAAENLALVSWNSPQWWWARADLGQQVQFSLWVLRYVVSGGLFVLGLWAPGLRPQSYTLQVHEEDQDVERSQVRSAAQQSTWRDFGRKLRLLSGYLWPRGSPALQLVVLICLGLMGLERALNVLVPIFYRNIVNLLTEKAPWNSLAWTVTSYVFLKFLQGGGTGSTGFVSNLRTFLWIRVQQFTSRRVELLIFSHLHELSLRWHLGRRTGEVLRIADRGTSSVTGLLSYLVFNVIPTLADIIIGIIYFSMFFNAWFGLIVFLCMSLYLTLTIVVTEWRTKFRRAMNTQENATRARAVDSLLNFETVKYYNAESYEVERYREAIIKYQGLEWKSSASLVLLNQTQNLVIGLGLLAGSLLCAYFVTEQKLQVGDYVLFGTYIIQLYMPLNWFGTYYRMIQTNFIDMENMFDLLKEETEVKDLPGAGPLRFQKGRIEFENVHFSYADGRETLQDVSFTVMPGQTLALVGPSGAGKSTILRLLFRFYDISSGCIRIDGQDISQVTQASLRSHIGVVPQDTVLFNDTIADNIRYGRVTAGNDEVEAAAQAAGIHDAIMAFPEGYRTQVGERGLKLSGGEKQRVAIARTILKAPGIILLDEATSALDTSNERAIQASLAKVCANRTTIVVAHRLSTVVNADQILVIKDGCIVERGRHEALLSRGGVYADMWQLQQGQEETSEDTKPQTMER

| Compound | response % of control, lower = inhibition [%] |
| --- | --- |
| CCOc1ccccc1NC(=O)c1nc(S(=O)(=O)Cc2cccc(C)c2)ncc1Cl | 91.9 |
| CCc1ccc(NC(=O)c2nc(S(=O)(=O)Cc3ccccc3)ncc2Cl)cc1 | 79.5 |
| CC(=O)Nc1ccc(NC(=O)c2nc(S(=O)(=O)Cc3ccccc3)ncc2Cl)cc1 | 78.9 |
| CC(=O)Nc1ccc(NC(=O)c2nc(S(=O)(=O)Cc3cccc(C)c3)ncc2Cl)cc1 | 360 |
